The list is not random: actives were taken first. Their share in the collection is about 3.5%.
TbPYK inhibitor: blocks Trypanosoma brucei pyruvate kinase | 410,000 tested, 0.12% active | Potency, µM (doses to about 76.8 µM), most hits filed as inhibitors | AID 624173 | TbPYK enzyme, Kinase-Glo Plus ATP luminescence, 45 min; note: nearly all actives have a fitted effect of over 50% in size
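Screened from lowest to highest concentration, compounds were pinned into TbPYK/substrate mixtures, and ADP (130 uM final) was added. Plates sat at room temperature for 45 min prior to Kinase-Glo Plus detection by luminescence.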
LmPK inh: inhibitors of Leishmania mexicana pyruvate kinase; purified LmPK, Kinase-Glo ATP luminescence, 1 h; AID 1721; 290,000 tested, 0.37% active; Potency, µM (top dose mostly 57.5 µM), actives largely listed as inhibitors
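Kinase-Glo luminescence read after 1 h RT reaction of 0.1 nM LmPK with 0.5 mM PEP and 0.1 mM ADP. Activity scaled between uninhibited and enzyme-free controls.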
NS1 inh: inhibitors of influenza NS1 protein function | Potency, µM (series often up to 46.1 µM) | 270,000 tested, 0.4% active; calls by dose curve; note: actives are rising curves; nearly all actives have a fitted effect of over 50% in size
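A cell-based growth assay was used: compounds that relieve NS1-induced slow growth of budding yeast raise OD600. Assay medium was yeast nitrogen base with ammonium sulphate and -URA supplement, pH 6.0, with 2% galactose.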
RE007 growth inh: less growth of the S. pombe RE007 Vpr strain; S. pombe RE007 Vpr strain, BacTiter-Glo ATP luminescence, 24 h; Potency, µM (titrated, usually from 92.2 µM), actives largely listed as inhibitors; 360,000 tested, 0.21% active; active = well fitted falling curve with a large enough effect; inconclusive = small, poorly fitted or top-dose-only effect; inactive = no such curve, though single readings can be large or run the other way; note: nearly all actives have a fitted effect of over 50% in size
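Fission yeast RE007 carrying one integrated HIV-1 vpr copy, seeded at OD 0.01 in PMG+AL medium with 23 nL pinned compound. Grown 24 h at 30 degrees; viability read by BacTiter-Glo luminescence after 5 min.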
Giardia FBPA inh: inhibitors of Giardia lamblia fructose-1,6-bisphosphate aldolase; A8B2U2; purified Giardia FBPA; Potency, µM (doses to about 59.6 µM), usual class: inhibitors; 290,000 tested, 0.71% active; AID 2451; note: nearly all actives have a fitted effect of over 55% in size
Target sequence (A8B2U2 whole entry, looked up): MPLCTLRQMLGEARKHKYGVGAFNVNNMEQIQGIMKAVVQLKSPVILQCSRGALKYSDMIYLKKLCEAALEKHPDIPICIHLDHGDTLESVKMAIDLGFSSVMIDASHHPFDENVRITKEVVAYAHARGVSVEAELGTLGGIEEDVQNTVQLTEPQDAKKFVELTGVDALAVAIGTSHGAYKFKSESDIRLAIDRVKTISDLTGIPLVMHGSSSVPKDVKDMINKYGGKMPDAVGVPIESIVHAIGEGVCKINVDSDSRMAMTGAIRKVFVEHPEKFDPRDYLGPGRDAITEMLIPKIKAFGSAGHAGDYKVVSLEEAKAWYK
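Giardia FBPA (40 nM reagent) was preincubated 10 min at RT with compound (up to 57.5 uM final), then substrate plus GAPDH/TPI/NAD/arsenate coupling system with diaphorase/resazurin was added; resorufin fluorescence (525/598 nm) was read after 20 min.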
Sm TGR inh: S. mansoni TGR enzyme inhibition; purified TGR, DTNB reduction, TNB absorbance 405 nm; Potency, µM (series often up to 114 µM), actives largely listed as inhibitors; 360,000 tested, 3% active; Q962Y6; AID 485364; note: nearly all actives have a fitted effect of over 60% in size
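TGR 20 nM + NADPH 100 uM (dispensed conc.), cpd preinc 15 min RT; start with NADPH (500 uM addition) then DTNB (15 mM addition). Kinetic TNB absorbance, 405 nm filter. Four-parameter Hill fit across titration.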
Hits are given with their value; [ ] = dose if it differs, or a comment. Unless noted, calls come from the whole dose curve; as a rule, active = well fitted curve in the direction sought with a large enough effect; inconclusive = small, poorly fitted or top-dose-only effect, or another doubt; inactive = no such curve, though single readings can be large; an effect the other way counts as inactive or inconclusive.

Results for N#CC1=C(N)C(C#N)(C#N)C(c2cccnc2)C2CC(c3ccccc3)CC=C12 (stereo not given) ?
TbPYK inhibitor: inactive; LmPK inh: inactive; NS1 inh: inactive; RE007 growth inh: inactive; Giardia FBPA inh: inactive; Sm TGR inh: inconclusive

Results for Cc1ccc(NC(=O)Cn2c(CCC(=O)O)ccc2-c2ccc(Cl)cc2)cc1 ?
TbPYK inhibitor: inactive; LmPK inh: inactive; NS1 inh: inactive; RE007 growth inh: inactive; Giardia FBPA inh: inactive; Sm TGR inh: inconclusive

Results for Cc1ccc(Cl)cc1NC(=O)Cn1ncc2c(C)n(Cc3ccccc3F)c(C)c2c1=O ?
TbPYK inhibitor: inactive; Sm TGR inh: inactive

What do the screens show for `O=S1(=O)C=C(Sc2nc3ccccc3s2)c2ccccc21`?
TbPYK inhibitor: inactive; LmPK inh: inactive; NS1 inh: inconclusive; RE007 growth inh: 10µM; Giardia FBPA inh: inactive; Sm TGR inh: 2.2µM

How did S=c1[nH]c(-c2ccccc2)cn1/N=C/c1cccnc1 do in these assays?
TbPYK inhibitor: inconclusive; LmPK inh: 3.5µM; NS1 inh: inactive; RE007 growth inh: inactive; Giardia FBPA inh: inactive; Sm TGR inh: inactive

Results for Cc1ccc(/C=N/Nc2nc(C)cc(C)n2)cc1 ?
TbPYK inhibitor: inactive; LmPK inh: inactive; NS1 inh: inactive; RE007 growth inh: inactive; Giardia FBPA inh: inconclusive; Sm TGR inh: inactive

How did COc1ccc(C2/C=C\CNCC(=O)N2Cc2ccc(F)cc2)cc1 (stereo not given) do in these assays?
TbPYK inhibitor: inactive; LmPK inh: inactive; NS1 inh: inactive; RE007 growth inh: inactive; Giardia FBPA inh: inactive; Sm TGR inh: 40µM

What do the screens show for `COc1cc(OC)cc(C(=O)O/N=C(\N)c2cccc(C)c2)c1`?
TbPYK inhibitor: inactive; LmPK inh: inactive; NS1 inh: inactive; RE007 growth inh: inactive; Giardia FBPA inh: inactive; Sm TGR inh: inactive

What do the screens show for `O=[N+]([O-])c1ccccc1CNCCO`?
TbPYK inhibitor: inactive; RE007 growth inh: inactive; Sm TGR inh: inactive

Results for Cc1cccc(CN2CCN(C(=O)Cc3ccccc3)CC2)c1 ?
TbPYK inhibitor: inactive; LmPK inh: inactive; NS1 inh: inactive; RE007 growth inh: inactive; Giardia FBPA inh: inconclusive; Sm TGR inh: inactive

Results for COCCCNC(=O)c1ccc(N(C)S(C)(=O)=O)cc1 ?
TbPYK inhibitor: inactive; LmPK inh: inactive; NS1 inh: inactive; RE007 growth inh: inactive; Giardia FBPA inh: inactive; Sm TGR inh: 28µM

What do the screens show for `Cc1cccc(N2C(=O)NC(=O)/C(=C/c3ccc([N+](=O)[O-])o3)C2=O)c1`?
TbPYK inhibitor: inconclusive; LmPK inh: inactive; NS1 inh: inactive; Giardia FBPA inh: inconclusive; Sm TGR inh: 8.9µM

What do the screens show for `Cc1ccc(/C=C/C(=O)N2CCN(S(=O)(=O)c3ccc(C)c(C)c3)CC2)o1`?
TbPYK inhibitor: 14.1µM; LmPK inh: inactive; NS1 inh: inactive; RE007 growth inh: inactive; Giardia FBPA inh: inactive; Sm TGR inh: 12.6µM

Results for COc1ccc(-n2c(-c3ccc(Cl)cc3)cc3c2CC(C)(C)CC3=O)c(OC)c1 ?
TbPYK inhibitor: inactive; Sm TGR inh: inactive

What do the screens show for `CN(C)c1ccc(C(=O)n2nnc3ccccc32)cc1`?
TbPYK inhibitor: inactive; LmPK inh: inactive; NS1 inh: inactive; RE007 growth inh: inactive; Giardia FBPA inh: inactive; Sm TGR inh: inactive

How did CCCn1c(CCC(=O)O)ccc1-c1ccc(F)cc1 do in these assays?
TbPYK inhibitor: inactive; LmPK inh: inactive; NS1 inh: inactive; RE007 growth inh: inactive; Giardia FBPA inh: inactive; Sm TGR inh: inconclusive

Results for COc1ccc(N2Cc3ccccc3C2)cc1Cl ?
TbPYK inhibitor: inactive; LmPK inh: inactive; NS1 inh: inactive; RE007 growth inh: inactive; Giardia FBPA inh: inactive; Sm TGR inh: 32µM

Results for CCCCC#Cc1ccccc1CC(=O)Nc1ccccc1 ?
TbPYK inhibitor: inactive; LmPK inh: inactive; NS1 inh: inactive; RE007 growth inh: inactive; Giardia FBPA inh: inactive; Sm TGR inh: inactive

How did COc1ccc(C(C)(O)c2nc(-c3cccc(C(F)(F)F)c3)cs2)cc1 (stereo not given) do in these assays?
TbPYK inhibitor: inactive; RE007 growth inh: 35µM

How did O=C(O)/C=C\C(=O)Nc1ncn[nH]1 do in these assays?
NS1 inh: inactive

What do the screens show for `COC(=O)c1ccc(N2C(=O)CC(N3CCN(c4ccccc4)CC3)C2=O)cc1` (stereo not given)?
TbPYK inhibitor: inactive; RE007 growth inh: inconclusive

How did COc1ccc(Cn2c(SCc3ccc(C(=O)NCc4cccs4)cc3)nc3ccncc32)cc1 do in these assays?
TbPYK inhibitor: inactive; Sm TGR inh: inactive

How did Cc1ccc(C(=O)N/C(=C/c2ccco2)C(=O)NCc2ccco2)cc1 do in these assays?
TbPYK inhibitor: inactive; LmPK inh: inactive; NS1 inh: inactive; RE007 growth inh: inactive; Giardia FBPA inh: inactive; Sm TGR inh: 39.8µM

How did O=C(O)/C=C\C(=O)Nc1ccccc1C#Cc1ccccc1 do in these assays?
TbPYK inhibitor: inactive; LmPK inh: inactive; NS1 inh: inactive; RE007 growth inh: inactive; Giardia FBPA inh: inactive; Sm TGR inh: 40µM

How did CCn1c(SCC(=O)c2ccc3ccccc3c2)nnc1-c1ccco1 do in these assays?
LmPK inh: inactive; NS1 inh: inactive; RE007 growth inh: inactive[3.69 µM]; Giardia FBPA inh: inactive; Sm TGR inh: 32µM

How did O=C(NCc1ccco1)C1CC(c2c(Cl)cccc2Cl)=NO1 (stereo not given) do in these assays?
TbPYK inhibitor: inactive; LmPK inh: inactive; NS1 inh: inactive; RE007 growth inh: inactive; Giardia FBPA inh: inactive; Sm TGR inh: 40µM

What do the screens show for `Cc1cc(NC(=S)NC(=O)C2CC2)ccc1Br`?
TbPYK inhibitor: inactive; LmPK inh: inactive; NS1 inh: inactive; RE007 growth inh: inconclusive; Giardia FBPA inh: inactive; Sm TGR inh: inconclusive

What do the screens show for `COc1ccc2cc(C(=O)/C=C/c3cc(OC)c(O)c(OC)c3)ccc2c1`?
TbPYK inhibitor: inactive; LmPK inh: inactive; NS1 inh: inactive; RE007 growth inh: inactive; Sm TGR inh: inactive

What do the screens show for `O=C(C1=C[C@H](c2ccc3c(c2)OCO3)C[C@H](OCCCCO)O1)N1CCN(Cc2ccccc2)CC1`?
TbPYK inhibitor: inactive; LmPK inh: inactive; NS1 inh: inactive; RE007 growth inh: inactive; Giardia FBPA inh: inactive; Sm TGR inh: 25µM

How did CCOc1ccc(C(=O)NC(=S)Nc2cccnc2)cc1[N+](=O)[O-] do in these assays?
TbPYK inhibitor: inactive; LmPK inh: inactive; RE007 growth inh: inactive; Giardia FBPA inh: inactive; Sm TGR inh: inconclusive

How did Cc1c(N)c(C(C)(C)C)cc(C(C)(C)C)c1[N+](=O)[O-] do in these assays?
TbPYK inhibitor: inactive; LmPK inh: inactive; NS1 inh: inactive; RE007 growth inh: 32µM; Giardia FBPA inh: inactive; Sm TGR inh: inactive

Results for N#Cc1c([N+](=O)[O-])cc([N+](=O)[O-])cc1S(=O)(=O)Cc1ccccc1 ?
TbPYK inhibitor: inactive; RE007 growth inh: inconclusive; Sm TGR inh: 0.35µM

Bioassay records: PubChem, National Center for Advancing Translational Sciences (NCATS)
